Screens as filed in PubChem BioAssay.
This is a sample that favours compounds with a hit; in the whole collection about 18% have one here.
TDP1 block: TDP1 (human) enzyme inhibition; Q9NUW8; 350,000 tested, 0.28% active; AID 485290; Potency, µM (top dose mostly 130 µM), for inactives: top-dose activity change, negative = inhibition, most hits filed as inhibitors; recombinant TDP1, AlphaScreen DNA substrate cleavage; further: potency means the concentration at half of the fitted maximal effect; nearly all actives have a fitted effect of over 40% in size
Target sequence (Q9NUW8 whole entry, looked up): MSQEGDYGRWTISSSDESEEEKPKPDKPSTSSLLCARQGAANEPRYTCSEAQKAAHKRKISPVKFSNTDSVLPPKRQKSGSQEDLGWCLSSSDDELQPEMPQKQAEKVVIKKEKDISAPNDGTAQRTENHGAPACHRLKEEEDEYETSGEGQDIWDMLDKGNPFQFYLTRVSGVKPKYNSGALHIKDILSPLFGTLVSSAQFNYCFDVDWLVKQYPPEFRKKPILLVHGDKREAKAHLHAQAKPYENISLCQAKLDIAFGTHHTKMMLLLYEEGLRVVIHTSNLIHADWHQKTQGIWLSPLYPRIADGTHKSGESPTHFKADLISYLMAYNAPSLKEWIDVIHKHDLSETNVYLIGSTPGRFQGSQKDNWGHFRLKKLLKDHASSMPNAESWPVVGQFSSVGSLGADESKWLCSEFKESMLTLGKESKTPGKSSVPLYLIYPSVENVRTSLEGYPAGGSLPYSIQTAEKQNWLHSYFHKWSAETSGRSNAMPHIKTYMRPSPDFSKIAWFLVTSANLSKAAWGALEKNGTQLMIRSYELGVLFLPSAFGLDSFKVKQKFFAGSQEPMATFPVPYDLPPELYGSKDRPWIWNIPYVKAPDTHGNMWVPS
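Here, a 5' biotin and 3' phosphotyrosine-FITC DNA oligonucleotide reports Tdp1 activity: intact substrate bridges AlphaScreen beads, while cleavage leaves a 3' phosphate and drops signal. All incubations at room temperature.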
IL-1B inflam inh: inhibitors of inflammasome signaling (IL-1 beta secretion) | activity change, % at 57.5 µM | THP-1 LPS/ATP IL-1B secretion, AlphaLISA, 16 h; stronger effect = lower value | 360,000 tested, 4.7% active; in the data active means activity change below about -50%; inconclusive means mostly about -30% to -49%
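THP-1 cells pretreated 1 hr with compounds (up to 57.5 uM final), then stimulated with LPS (250 ng/mL final) plus ATP (1.25 mM final); secreted IL-1B measured by AlphaLISA after 16 hr, decreased signal indicating inhibition.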
DT40 TDP1 CPT: growth inhibition of DT40 Tdp1-/-;hTDP1 cells with camptothecin (screen for TDP1 inhibitors) | chicken DT40 Tdp1-/-;hTDP1 cells + 20 nM CPT, ATP luminescence, 48 h | Potency, µM (series often up to 46.2 µM), without a hit: at the highest dose activity change, negative = growth inhibition, hits mostly inhibitors | 420,000 tested, 12% active | AID 686979; further: potency means the concentration at half of the fitted maximal effect; nearly all actives have a fitted effect of over 55% in size
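Cell growth measured by CellTiter-Glo luminescence after a minimum 48 h, 37 C compound exposure with 20 nM CPT in Tdp1-knockout DT40 cells stably expressing hTDP1, seeded 400/well; qHTS titration format.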
Six1-Eya2 blk: inhibitors of human Six1/Eya2 interaction; AlphaScreen GST-Six1/His-Eya2 binding, biochemical; stronger effect = lower value; 360,000 tested, 0.56% active; activity change, % (concentration not given with the values); Q15475+O00167; in the data active means activity change below about -65%; inconclusive means mostly about -30% to -63%
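Homogeneous AlphaScreen proximity assay pairing GST-Six1 with His-tagged Eya2 (added as 5X mix: 250 nM and 500 nM) in 50 mM Tris pH 8.0, 300 mM NaCl, 1 mM TCEP. Glutathione donor and nickel acceptor beads; 1 h, 37 °C, dark.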
DT40 TDP1 no CPT: qHTS for Inhibitors of human tyrosyl-DNA phosphodiesterase 1 (TDP1): qHTS in cells in absence of CPT | DT40 Tdp1-/- hTDP1 cells, no CPT, ATP luminescence, 48 h | Potency, µM (series often up to 46.2 µM), for the others: at the top dose activity change, negative = growth inhibition, hits mostly inhibitors | 420,000 tested, 15% active; further: potency means the concentration at half of the fitted maximal effect; nearly all actives have a fitted effect of over 55% in size
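A cellular qHTS used chicken DT40 cells lacking endogenous Tdp1 but carrying stably transfected human TDP1. Compounds were applied without camptothecin, and cell growth kinetics were judged by ATP-dependent luminescence after ≥48 hr.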
CtBP-E1A blk: blocks the CtBP interaction with E1A | activity change, % (test concentration not listed) | 340,000 tested, 0.49% active | AlphaScreen GST-E1A/His-CtBP binding, 1536-well; stronger effect = lower value; in the data active means activity change below about -65%; inconclusive means mostly about -30% to -63%
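Protein mix (5X: 125 nM each GST-E1A, His-CtBP) was incubated with pinned compound 2 h at 37 deg C in dark, in 50 mM Tris pH 8.0 buffer with 300 mM NaCl. Glutathione donor and nickel acceptor beads followed; AlphaScreen signal read after 1 h.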
* = called active by the depositor; ! = not active in a repeat; [ ] = dose if it differs, or a comment. Unless noted, the call rests on the fitted dose curve; in most records, active means well fitted curve in the direction sought with a large enough effect; inconclusive means small, poorly fitted or top-dose-only effect, or another doubt; inactive means no such curve, though single readings can be large; an effect the other way counts as inactive or inconclusive. On the % scale 0 is the no-effect control and ±100 the full control effect.

Cn1c(=O)c(C(=O)CCl)c(N)n(CC2CC2)c1=O was read as TDP1 block 0%, IL-1B inflam inh inconclusive, DT40 TDP1 CPT 23µM*, Six1-Eya2 blk 4 and DT40 TDP1 no CPT 18µM*.
`Cc1ccc(NC(=O)CC(C)S(=O)(=O)c2ccc3c(c2)NC(=O)CO3)c(Cl)c1` (stereo not drawn) gave TDP1 block 1%, IL-1B inflam inh -16, DT40 TDP1 CPT inconclusive, Six1-Eya2 blk -1, DT40 TDP1 no CPT inconclusive and CtBP-E1A blk 0.
Screening Clc1ccccc1-c1nc2nc3ccccc3nc2n1-c1ccc2c(c1)OCO2 returned TDP1 block 5%, IL-1B inflam inh -10, DT40 TDP1 CPT inconclusive, Six1-Eya2 blk 2, DT40 TDP1 no CPT 23µM* and CtBP-E1A blk -4.
Cc1ccccc1CN(C)C[C@@H]1OCc2cnnn2CCCC(=O)N([C@@H](C)CO)C[C@H]1C was read as IL-1B inflam inh 8, DT40 TDP1 CPT -17%, Six1-Eya2 blk 7, DT40 TDP1 no CPT -27% and CtBP-E1A blk 5.
Screening Cc1ccc(Cn2c(C(=O)O)c(CNCc3ccc(OC(C)C)cc3)c3ccc(C)cc32)cc1 returned TDP1 block 10%, DT40 TDP1 CPT 16µM* and DT40 TDP1 no CPT inconclusive.
COc1cc(NC(=O)CSc2nc3nc(C)c(Cc4ccccc4)c(C)n3n2)cc(OC)c1OC was read as TDP1 block 10%, DT40 TDP1 CPT 21µM* and DT40 TDP1 no CPT 21µM*.
`O=C(O)c1ccc(Oc2ccc(C(F)(F)F)cn2)cc1` gave TDP1 block 5%, IL-1B inflam inh 0, DT40 TDP1 CPT 5%, Six1-Eya2 blk 0, DT40 TDP1 no CPT -9% and CtBP-E1A blk -1.
For CCN(CC)c1ccc(/C=C2\CCC(/C=C(\C#N)C(=O)Nc3ccccc3F)=C2N2CCOCC2)cc1 the results were TDP1 block 3%, IL-1B inflam inh 0, DT40 TDP1 CPT 6.5µM*, Six1-Eya2 blk -17, DT40 TDP1 no CPT 2.3µM* and CtBP-E1A blk -22.
`CCC(=O)Nc1ccc(N2CCOCC2)c(S(=O)(=O)Nc2ccc(Cl)cc2)c1` gave TDP1 block 3%, IL-1B inflam inh 1, DT40 TDP1 CPT inconclusive, Six1-Eya2 blk -3, DT40 TDP1 no CPT -24% and CtBP-E1A blk -3.
For Cc1ccc2nc(NC(=O)C3=NN(c4ccccc4)C(=O)CC3)sc2c1 the results were TDP1 block 0%, IL-1B inflam inh -18, DT40 TDP1 CPT -10%, Six1-Eya2 blk -12, DT40 TDP1 no CPT -13% and CtBP-E1A blk 0.
CCCCC(=O)N(C)c1c(C)nc2ccc(C(=O)Nc3cccc(OC)c3)cn12 was read as IL-1B inflam inh -2, DT40 TDP1 CPT -29%, Six1-Eya2 blk 10, DT40 TDP1 no CPT 1% and CtBP-E1A blk -22.
Screening COc1cc(NC(=O)Cn2cnc3c(SC)nc(N)nc32)cc(OC)c1OC returned TDP1 block 1%, IL-1B inflam inh 9, DT40 TDP1 CPT -25%, Six1-Eya2 blk -3, DT40 TDP1 no CPT -18% and CtBP-E1A blk -2.
For Cc1nc(CNS(=O)(=O)c2ccccc2F)cs1 the results were TDP1 block 5%, IL-1B inflam inh 7, DT40 TDP1 CPT 3%, Six1-Eya2 blk -1, DT40 TDP1 no CPT 0% and CtBP-E1A blk 11.
`CC(C)[C@H](NC(=O)c1ccco1)C(=O)OCC(=O)Nc1cccc(F)c1` gave TDP1 block 5%, IL-1B inflam inh 35, DT40 TDP1 CPT 1%, Six1-Eya2 blk 0, DT40 TDP1 no CPT -3% and CtBP-E1A blk 2.
Screening O=[N+]([O-])c1cc2c(cc1/C=N\NS(=O)(=O)c1ccccc1)OCO2 returned TDP1 block 3%, IL-1B inflam inh -12, DT40 TDP1 CPT 9.2µM*, Six1-Eya2 blk -2, DT40 TDP1 no CPT inconclusive and CtBP-E1A blk 8.
`C=CCn1c(NC(=O)c2ccccc2Cl)c(C#N)c2nc3ccccc3nc21` gave TDP1 block 5%, IL-1B inflam inh -60*, DT40 TDP1 CPT 16µM*, Six1-Eya2 blk -1, DT40 TDP1 no CPT 21µM* and CtBP-E1A blk -8.
`O=C(CSc1nc2ccc(Nc3nc(N4CCOCC4)nc(N4CCOCC4)n3)cc2s1)N1CCOCC1` gave TDP1 block 3%, IL-1B inflam inh -13, DT40 TDP1 CPT 21µM*, Six1-Eya2 blk -1, DT40 TDP1 no CPT 18µM* and CtBP-E1A blk 2.
For O=C(O)/C=C/c1cn(-c2ccccc2)nc1-c1ccc2c(c1)OCCO2 the results were TDP1 block -6%, IL-1B inflam inh 26, DT40 TDP1 CPT -13%, Six1-Eya2 blk -4, DT40 TDP1 no CPT inconclusive and CtBP-E1A blk 1.
For Cc1ccccc1NC(=O)/C(C#N)=C\c1cc(C)n(-c2ccc(C(=O)O)cc2)c1C the results were IL-1B inflam inh -56*, DT40 TDP1 CPT -5%, Six1-Eya2 blk -12, DT40 TDP1 no CPT -11% and CtBP-E1A blk 2.
For CC(C)(C)OC(=O)N[C@@H](Cc1ccccc1)c1nnc(S(=O)(=O)Cc2cccc(F)c2)o1 the results were TDP1 block -5%, IL-1B inflam inh -80*, DT40 TDP1 CPT 1.3µM*, Six1-Eya2 blk 0, DT40 TDP1 no CPT 1.3µM* and CtBP-E1A blk -2.
`CCCCC[C@H](O)/C=C/[C@H]1C(=O)C[C@H](O)[C@@H]1C/C=C\CCCC(=O)O` gave TDP1 block 7%.
`CCCCn1c(SCc2c(C)noc2C)nc2cc(S(N)(=O)=O)ccc21` gave TDP1 block -6%, IL-1B inflam inh inconclusive, DT40 TDP1 CPT 13µM*, Six1-Eya2 blk -4, DT40 TDP1 no CPT inconclusive and CtBP-E1A blk 4.
`CCCCCn1c(NCc2ccc(OC)cc2)nc2ccccc21` gave TDP1 block 3%, DT40 TDP1 CPT 16µM* and DT40 TDP1 no CPT 23µM*.
CCOc1cc(-c2cc(-c3ccc(C)cc3)nc(N)c2C#N)ccc1O was read as TDP1 block 5%, IL-1B inflam inh 18, DT40 TDP1 CPT inconclusive, Six1-Eya2 blk -15, DT40 TDP1 no CPT 21µM* and CtBP-E1A blk -6.
